L3MBTL1 inh = blocks human L3MBTL1; AlphaScreen L3MBTL1–H3K9me1 peptide binding; 230,000 compounds, 0.66% hits; Potency, µM (series often up to 57.1 µM), without a hit: at the top dose activity, negative = inhibition, usual class: inhibitors; Q9Y468; further: on the % scale 0 is the no-effect control and ±100 the full control effect; nearly all actives have a fitted effect of over 60% in size
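AlphaScreen assay: L3MBTL1 (50 nM final) was preincubated 30 min at room temperature with biotinylated H3(1-15)K9me1 peptide (75 nM final), then 30 min with library compounds; streptavidin donor and nickel chelate acceptor beads (10 ug/mL final) added, 30 min dark.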
HP1b binding inh = HP1-beta chromodomain-methylated histone interaction inhibition. AID 540317. 390,000 compounds, 0.56% hits. Potency, µM (highest dose often 114 µM), for the others: top-dose activity change, negative = inhibition, most hits filed as inhibitors. AlphaScreen HP1-beta / biotin-H3K9me3 peptide binding; further: nearly all actives have a fitted effect of over 70% in size
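AlphaScreen: HP1-beta (50 nM) preformed 30 min with biotin-H3(1-18)K9me3 peptide (50 nM) in PBS pH 7.4, 0.01% Tween-20. Compound added for 30 min at RT, then streptavidin donor/nickel chelate acceptor beads (10 ug/mL) for 30 min.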
BAZ2B block = BAZ2B (human) inhibition; Q9UIF8; AlphaScreen BAZ2B-H3K14Ac peptide displacement; Potency, µM (series often up to 114 µM), inactives show top-dose activity change, negative = inhibition, hits mostly inhibitors; 360,000 compounds, 4.4% hits; further: on the % scale 0 is the no-effect control and ±100 the full control effect; nearly all actives have a fitted effect of over 60% in size
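AlphaScreen displacement: compounds (up to 110uM) incubated 30 min at room temperature with a preformed 50 nM BAZ2B/50 nM biotinylated H3K14Ac peptide complex in PBS pH 7.4 with Tween-20. Donor and acceptor beads at 10 ug/mL final added, 20 min light-protected before reading.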
G9a inh = blocks human histone lysine methyltransferase G9a; Q96KQ7; G9a H3K9 monomethylation, AlphaScreen, 2 h; Potency, µM (highest dose often 102 µM), inactives show at the top dose activity, negative = inhibition, most hits filed as inhibitors; 350,000 compounds, 8.8% hits; further: on the % scale 0 is the no-effect control and ±100 the full control effect; nearly all actives have a fitted effect of over 75% in size
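AlphaScreen read-out: biotin-H3K9 peptide (500 nM) methylation by 20 nM enzyme with 20 uM SAM, 2 h at room temperature after 15 min compound preincubation; anti-monomethyl H3K9 antibody plus donor/acceptor beads, 10 min dark.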
JMJD2A Tudor inh = inhibitors of human JMJD2A Tudor domain. AlphaScreen JMJD2A-Tudor / H3K4me3 peptide binding. Potency, µM (highest dose often 114 µM), without a hit: at the top dose activity change, negative = inhibition, most hits filed as inhibitors. 390,000 compounds, 4.4% hits; further: on the % scale 0 is the no-effect control and ±100 the full control effect; nearly all actives have a fitted effect of over 50% in size
Starred values were filed as active, the others as inactive; [ ] = dose if it differs, or a comment. A selection: hits, their analogues and other compounds. The true share with any hit is near 11%. The call rests on the fitted dose curve; in most records, active means well fitted inhibition curve with a large enough effect; inconclusive means small, poorly fitted or top-dose-only effect; inactive means no such curve, though single readings can be large or run the other way. Potency means the concentration at half of the fitted maximal effect.

How did Oc1ccccc1Nc1nc(NCC2CCCO2)c2ccccc2n1 (stereo not given) do in these assays?
L3MBTL1 inh: -4.7%; HP1b binding inh: 3.4%; BAZ2B block: inconclusive; G9a inh: 50.1µM*; JMJD2A Tudor inh: -31.8%

What do the screens show for `O=C(O)c1ccc(-c2nnn(Cc3cccc(C(F)(F)F)c3)n2)cc1`?
HP1b binding inh: 35.2%; BAZ2B block: 1.9%; G9a inh: 8.3%; JMJD2A Tudor inh: -7.5%

Results for CCn1c(SCC(=O)c2cc(OC)ccc2OC)nnc1C1CC1 ?
L3MBTL1 inh: 3.3%; HP1b binding inh: 25.7%; BAZ2B block: 2.1%; G9a inh: 50.1µM*; JMJD2A Tudor inh: -19.5%

Results for Cc1ccc(-n2c(COc3ccccc3)n[nH]c2=S)cc1 ?
L3MBTL1 inh: 12.8%; HP1b binding inh: 16.3%; BAZ2B block: -20.2%; G9a inh: 7.94µM*; JMJD2A Tudor inh: -35.1%

What do the screens show for `CCOc1ccc(NC(=O)COc2ccc(S(=O)(=O)N3CCOCC3)cc2)cc1`?
L3MBTL1 inh: 4.8%; HP1b binding inh: 14.9%; JMJD2A Tudor inh: -8.2%

Results for CCN1/C(=C2\C(=O)N(C)C(=S)N2C)C=Cc2cc(C)ccc21 ?
L3MBTL1 inh: -23.5%; HP1b binding inh: -66.0%; BAZ2B block: 44.7µM*; G9a inh: 10µM*; JMJD2A Tudor inh: 50.1µM*

Results for CCOc1ccccc1NC(=O)N1CCC(N2CCN(Cc3ccccc3)C(=O)C2=O)CC1 ?
HP1b binding inh: 36.0%; BAZ2B block: -0.5%; G9a inh: 5.3%[59 µM]; JMJD2A Tudor inh: -7.7%

How did Cc1ccc(NC(=O)Cn2c(=O)n(CCc3ccccc3)c(=O)c3c4c(sc32)CCCC4)cc1C do in these assays?
HP1b binding inh: 3.8%; BAZ2B block: -1.7%; G9a inh: 9.5%[59 µM]; JMJD2A Tudor inh: -18.1%

How did O=C(COc1cccc(Cl)c1)Nc1ccc(N2CCOCC2)cc1 do in these assays?
HP1b binding inh: 13.1%; BAZ2B block: 2.9%; G9a inh: 79.4µM*; JMJD2A Tudor inh: -28.8%

What do the screens show for `CCOC(=O)C1Nc2ccc(C(F)(F)F)cc2C2c3ccccc3CC12` (stereo not given)?
HP1b binding inh: 46.6%; JMJD2A Tudor inh: -7.0%

Results for CCc1cc(C(=O)N(CCCOC)c2c(N)n(Cc3ccccc3)c(=O)[nH]c2=O)sc1C ?
L3MBTL1 inh: 2.6%; HP1b binding inh: 38.2%; BAZ2B block: 6.6%; G9a inh: 12.6µM*; JMJD2A Tudor inh: -2.4%

How did c1ccc2c(c1)ncn2CCn1cnc2ccccc21 do in these assays?
L3MBTL1 inh: 1.2%; HP1b binding inh: 53.1%; BAZ2B block: 12.6%; G9a inh: 9.1%[59 µM]; JMJD2A Tudor inh: 12.2%[57.1 µM]

Results for Cc1ccc2nc(Cc3ccc(N)cc3)[nH]c2c1 ?
L3MBTL1 inh: 3.3%; HP1b binding inh: 18.1%; BAZ2B block: 56.2µM*; G9a inh: 1.9%[0.501 µM]; JMJD2A Tudor inh: -33.3%

What do the screens show for `Cc1ccc2c(c1)NC(=O)CC(c1ccccc1)=N2`?
L3MBTL1 inh: -6.4%; HP1b binding inh: 16.3%; BAZ2B block: 10.9%; G9a inh: -6.3%[59 µM]; JMJD2A Tudor inh: -10.6%

How did O=C(O)c1cn[nH]c1-c1cccc([N+](=O)[O-])c1 do in these assays?
HP1b binding inh: 1.9%; BAZ2B block: -22.4%; G9a inh: 35.5µM*; JMJD2A Tudor inh: -29.2%

Results for Cc1ccc(-c2csc3nc[nH]c(=S)c23)cc1 ?
L3MBTL1 inh: -13.0%; HP1b binding inh: -6.3%; BAZ2B block: inconclusive; G9a inh: 6.8%[59 µM]; JMJD2A Tudor inh: -23.0%

What do the screens show for `COc1ccc(C(=O)OC(C)C(=O)NC(C)CCc2ccccc2)cc1OC` (stereo not given)?
HP1b binding inh: 25.3%; BAZ2B block: 12.0%; G9a inh: 16.0%; JMJD2A Tudor inh: -0.7%

Results for Cc1ccc(CNC(=O)CN2C(=O)C3(SCC(=O)N3c3cc(C)cc(C)c3)c3ccccc32)cc1 (stereo not given) ?
HP1b binding inh: -7.3%; BAZ2B block: 0.2%[57.1 µM]; G9a inh: -37.3%[59 µM]; JMJD2A Tudor inh: -26.5%

Results for COc1cccc(-n2cn[nH]c2=S)c1 ?
HP1b binding inh: 30.9%; BAZ2B block: 4.2%; G9a inh: 12.6µM*; JMJD2A Tudor inh: inconclusive
